Laboratory results published in PubChem BioAssay AID652016 (National Center for Advancing Translational Sciences (NCATS), 2013).
Results filed as inconclusive are left out. Where a call stands in place of a potency, no number is given. Active and inactive are the calls of the source. The call rests on the fitted dose curve; in most records, active means well fitted inhibition curve with a large enough effect; inconclusive means small, poorly fitted or top-dose-only effect; inactive means flat fitted curve, though single readings scatter.
Potency means the concentration at half of the fitted maximal effect.

The molecules below were run against Luciferin 4-monooxygenase (Photinus pyralis) (UniProt P08659) (assay: qHTS Assay for Inhibitors of Firefly Luciferase from the GSK Published Protein Kinase Inhibitor Set). Details: purified firefly luciferase, luminescence inhibition; series mostly up to 57.5 µM.
Sequence of Luciferin 4-monooxygenase (Photinus pyralis) (P08659 whole entry, looked up): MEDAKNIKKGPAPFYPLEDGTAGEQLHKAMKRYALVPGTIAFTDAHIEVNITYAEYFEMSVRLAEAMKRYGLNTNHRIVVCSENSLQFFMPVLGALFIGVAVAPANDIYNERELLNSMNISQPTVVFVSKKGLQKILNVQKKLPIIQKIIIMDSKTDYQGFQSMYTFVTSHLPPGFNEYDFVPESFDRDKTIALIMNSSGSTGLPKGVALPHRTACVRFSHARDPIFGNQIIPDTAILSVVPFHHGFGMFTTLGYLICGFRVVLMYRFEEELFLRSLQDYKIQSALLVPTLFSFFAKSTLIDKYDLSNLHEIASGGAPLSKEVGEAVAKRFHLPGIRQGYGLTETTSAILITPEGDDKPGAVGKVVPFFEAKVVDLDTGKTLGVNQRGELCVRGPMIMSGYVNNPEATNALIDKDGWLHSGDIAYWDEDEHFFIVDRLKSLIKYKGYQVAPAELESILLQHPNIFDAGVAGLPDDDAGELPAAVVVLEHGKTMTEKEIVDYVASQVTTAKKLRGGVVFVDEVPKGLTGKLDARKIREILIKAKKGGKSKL
How it was run: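 Enzyme-level luminescence assay: compounds titrated (about 60uM down to 300pM) into substrate buffer (10uM ATP, 10uM D-luciferin, pH 7.5 Tris acetate with Mg, Tween-20, BSA), then 10nM firefly luciferase added; read after ~5 min.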
For `Nc1ncnc2occ(-c3ccc(NC(=O)Nc4cccc(C(F)(F)F)c4)cc3)c12`, the Potency was “inactive”.
With `NC(=O)c1sc(-n2cnc3ccc(C(F)(F)F)cc32)cc1OCc1ccccc1Br` the Potency was “inactive”.
`CNC(=O)c1ncccc1Nc1nc(Nc2cc3c(cc2OC)CCCN3C(=O)CN(C)C)nc2[nH]ccc12` was tested, and the Potency was “inactive”.
For `Fc1ccc(-c2cc(-c3cn[nH]c3-c3ccccn3)ccn2)cc1`, the Potency was “inactive”.
With `CCS(=O)(=O)c1ccc(OC)c(Nc2ncc(-c3cccc(F)c3)o2)c1` the Potency was “inactive”.
For `COc1cc2ncn(-c3cc(OCc4cccs4)c(C(N)=O)s3)c2cc1OC`, the Potency was “inactive”.
`OCCCNc1nccc(-c2c(-c3ccc(F)cc3)nn3cc(C(F)(F)F)ccc23)n1` was tested, and the Potency was 32.6 µM (active).
`O=C1NC(=O)C(c2ccccc2Cl)=C1Nc1cccc(O)c1` was tested, and the Potency was “inactive”.
In the case of `COc1ccc2ncn(-c3cc(OC(C)c4ccccc4Cl)c(C(N)=O)s3)c2c1` (stereo unspecified), the Potency is reported as “inactive”.
`Fc1ccc(-c2ncn(C3CCNCC3)c2-c2ccnc(Oc3cccc(C(F)(F)F)c3)n2)cc1` was tested, and the Potency was “inactive”.
For `Nc1nonc1-c1nc2cnccc2n1C1CC1`, the Potency was “inactive”.
For `CCn1c(-c2nonc2N)nc2cncc(C(=O)NCCNC)c21`, the Potency was “inactive”.
For `Nc1ncnc2occ(-c3ccc(NC(=O)Nc4cc(C(F)(F)F)cc(C(F)(F)F)c4)cc3)c12`, the Potency was “inactive”.
With `CC1=C(C(=O)Nc2ccc3n[nH]c(C)c3c2)C(c2ccc(C(F)(F)F)cc2)CC(=O)N1` (stereo unspecified) the Potency was “inactive”.
For `NS(=O)(=O)c1ccc(N=Nc2c(O)[nH]c3ccc(C(=O)NCCCn4ccnc4)cc23)cc1`, the Potency was “inactive”.
For `NC(=O)CCc1ccccc1Oc1nccc(-c2c(-c3ccc(F)cc3)ncn2C2CCNCC2)n1`, the Potency was “inactive”.
